KB-V1 cytotox: qHTS assay for MDR1-selective chemotherapeutics: Primary screen using the drug-selected MDR subline cells KB-V1; KB-V1 MDR cells viability, CellTiter-Glo, 72 h; Potency, µM (top dose mostly 46.1 µM), actives largely listed as cytotoxic; 400,000 tested, 3.4% active; further: nearly all actives have a fitted effect of over 60% in size
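KB-V1, DMEM (no phenol red) + 10% FBS; cpd pin-transferred, titration series; 72 h, 37 degrees C; CellTiter-Glo, luminescence. Data normalized, curve-fit.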
DT40 TDP1 CPT: qHTS for Inhibitors of human tyrosyl-DNA phosphodiesterase 1 (TDP1): qHTS in cells in presence of CPT; chicken DT40 Tdp1-/-;hTDP1 cells + 20 nM CPT, ATP luminescence, 48 h; Potency, µM (titrated, usually from 46.2 µM), for the others: at the highest dose activity change, negative = growth inhibition, actives largely listed as inhibitors; 420,000 tested, 12% active; AID 686979, 2013; further: nearly all actives have a fitted effect of over 55% in size
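Cell growth measured by CellTiter-Glo luminescence after a minimum 48 h, 37 C compound exposure with 20 nM CPT in Tdp1-knockout DT40 cells stably expressing hTDP1, seeded 400/well; qHTS titration format.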
KB-3-1 cytotox: qHTS assay for MDR1-selective chemotherapeutics: Primary screen using the parental adenocarcinoma cell KB-3-1; 400,000 tested, 1.4% active; KB-3-1 viability, CellTiter-Glo ATP luminescence, 72 h; Potency, µM (doses to about 46.1 µM), most hits filed as cytotoxic; further: nearly all actives have a fitted effect of over 60% in size
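72 h, 37 °C compound treatment of KB-3-1 parental cells; CellTiter-Glo added, 10 min, luminescence read. Data corrected against DMSO-only plates and normalized before curve fitting.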
TDP1 cell noCPT: qHTS for Inhibitors of human tyrosyl-DNA phosphodiesterase 1 (TDP1): qHTS in cells in absence of CPT. DT40 Tdp1-/- hTDP1 cells, no CPT, ATP luminescence, 48 h. Potency, µM (titrated, usually from 46.2 µM), without a hit: at the highest dose activity change, negative = growth inhibition, most hits filed as inhibitors. 420,000 tested, 15% active. AID 686978, 2013; further: nearly all actives have a fitted effect of over 55% in size
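Stably hTDP1-transfected Tdp1-null chicken DT40 cells were treated with library compounds minus camptothecin and grown for at least 48 hr at 37 °C, after which cellular ATP was quantified by luminescence.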
HT1080 IDH1KD tx: qHTS for induction of synthetic lethality in tumor cells producing 2HG: qHTS for the HT-1080-IDH1KD cell line; HT-1080 IDH1 knockdown viability, ATP luminescence, 48 h; Potency, µM (doses to about 46.1 µM), without a hit: top-dose activity, negative = toxicity, most hits filed as cytotoxic; 360,000 tested, 2% active; AID 686971, 2013;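 further: 0% = DMSO wells and -100% = cell-free medium wells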
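HT-1080-IDH1KD cells (IDH1 knocked down), 750/well in RPMI with 5% FBS, treated with compound 48 h at 37 degrees C. Viability by CellTiter-Glo luminescence, normalised to DMSO and no-cell wells; concentration-response curves classed.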
HT1080NT lethal: qHTS for induction of synthetic lethality in tumor cells producing 2HG: qHTS for the HT-1080-NT fibrosarcoma cell line; HT-1080-NT fibrosarcoma viability, CellTiter-Glo ATP luminescence, 48 h; Potency, µM (top dose mostly 46.1 µM), for inactives: at the top dose activity, negative = less viability, usual class: cytotoxic; 360,000 tested, 1.6% active;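 further: NT is the 2HG producing partner of a matched IDH1 knockdown line; 0% = DMSO-treated cells and -100% = media-only wells without cells; nearly all actives have a fitted effect of over 55% in size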
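Toxicity toward the 2HG-producing NT line was scored as %Activity, normalised to DMSO and no-cell wells, from CellTiter-Glo luminescence after 48 hours' treatment.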
An asterisk follows results filed as active; i = inactive; ? = inconclusive; · = no result given. Shown are actives, neighbours in structure and some others; about 19% of the full set was active somewhere. The call rests on the fitted dose curve; in most records, active means well fitted curve in the direction sought with a large enough effect; inconclusive means small, poorly fitted or top-dose-only effect, or another doubt; inactive means no such curve, though single readings can be large; an effect the other way counts as inactive or inconclusive. Unless noted, on the % scale 0 is the no-effect control and ±100 the full control effect; potency means the concentration at half of the fitted maximal effect.

SMILES | KB-V1 cytotox | DT40 TDP1 CPT | KB-3-1 cytotox | TDP1 cell noCPT | HT1080 IDH1KD tx | HT1080NT lethal
C[C@]12CCC(=O)CC1CCC1C2CC[C@@]2(C)C1CC[C@@]21CCO1 (stereo not given in full) | ? | ? | i | 21µM* | ? | ?
Cn1c(N/N=C/c2cc3ccccc3nc2Cl)nc2ccccc21 | ? | 3.3µM* | ? | 2.6µM* | ? | ?
CN(Cc1ccc(F)cc1)S(=O)(=O)c1nnc(NC(=O)c2ccccc2Cl)s1 | i | ? | i | ? | · | ·
CC(NC(=O)COC(=O)c1ccc2c(=O)n3c(nc2c1)CCCCC3)c1ccc(F)cc1 (stereo not given) | i | -19% | i | -7% | 6% | 2%
COc1cccc(C(=O)N(C)Cc2c(C)nn(C3CCS(=O)(=O)C3)c2C)c1 (stereo not given) | ? | -17% | i | 18% | -4% | 1%
Cc1nc(N2CCN(c3ccccn3)CC2)c2c(C)c(C(=O)N3CCN(c4ccccc4F)CC3)sc2n1 | 21µM* | ? | ? | 21µM* | -4% | -25%
Cc1ccc([C@H]2C[C@H](O)[C@@H](n3cc(COC(=O)c4ccccc4)nn3)CN2Cc2cccs2)cc1 | ? | 21µM* | ? | 23µM* | ? | ?
Cc1ccc(S(=O)(=O)N(C)c2ccc(C(=O)N3CCCCC3)cc2)cc1 | ? | 9.2µM* | i | ? | -9% | -1%
COc1ccccc1Nc1nc(N)nc(CN2CCc3ccccc3C2)n1 | i | ? | i | ? | 1% | -1%
COc1ccccc1CNC(=O)c1cnc2sc(N3CCCCCC3)nn2c1=O | · | 16µM* | · | 21µM* | · | ·
CCCNC(=O)c1oc2ccc3c(c2c1C)C(=O)CC(C)(C)O3 | i | -17% | i | ? | 9% | -2%
COc1ccccc1NC(=O)NNC(=O)c1ccc2c(c1)NC(=O)C(C)(C)O2 | i | 23µM* | ? | ? | ? | ?
Cc1ccccc1N(C(=O)c1csnn1)C(C(=O)NC1CCCC1)c1ccncc1 (stereo not given) | i | 6% | i | 5% | 1% | 12%
C=CCn1c(SCc2nc3cc(C(=O)OC)ccc3c(=O)[nH]2)nc2sc(CC)cc2c1=O | 5.2µM* | ? | i | 18µM* | -2% | -5%
O=C(O)CN(CC(=O)O)CC(=O)O | i | 1% | i | -4% | 5% | 0%
CC1CCCCN1C(=S)Nc1ccc(S(=O)(=O)N2CCCCC2)cc1 (stereo not given) | i | ? | i | ? | -7% | 2%
O=C1CCC(C(=O)N2CCCC(C(=O)c3ccc4c5c(cccc35)CC4)C2)=NN1 (stereo not given) | i | ? | 15µM* | ? | ? | -15%
CCn1c(SCC(=O)Nc2ccc(Cl)cc2)nc2nc3c(cc2c1=O)CCCC3 | 0.52µM* | ? | i | ? | 6% | 2%
CCCCn1nnnc1C(CCSC)N1CCN(C/C=C/c2ccccc2)CC1 (stereo not given) | ? | ? | i | ? | -3% | -2%

Assay outcomes (PubChem)
